The values that follow come from PubChem BioAssay (Tox21).

In assay [1] the target is Acetylcholinesterase (Homo sapiens) (UniProt P22303). The assay can be described thus: Acetylcholinesterase (AChE) small molecule antagonists: colormetric cell-based qHTS assay (AID 1347395). Also: nearly all actives have a fitted effect of over 30% in size. Also: potency is read from the fitted curve at half-maximal effect. In a few lines: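 SH-SY5Y cells, plated overnight at 37 C, were exposed to compounds for 30 min at 37 C and 5% CO2. Acetylthiocholine plus DTNB was then added, and thiocholine from endogenous AChE was quantified colorimetrically after 90 min at 37 C.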
In general terms: In qHTS, concentration-response curves come from the screen itself.

Assay [2] has the same target. The experiment in a line: Acetylcholinesterase (AChE) small molecule antagonists: enzyme-based qHTS assay (AID 1347397). Also: nearly all actives have a fitted effect of over 55% in size. Also: potency is read from the fitted curve at half-maximal effect. Particulars: Potency: AChE enzyme activity inhibition; outcome: AChE enzyme activity inhibition. In a few lines:
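Enzyme inhibition was scored from DTNB-detected thiocholine formed by recombinant human AChE acting on acetylthiocholine. The 30 min compound preincubation and 10 min substrate reaction were both run at room temperature, with DMSO as vehicle control.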

Assay [3] shares this target. The assay can be described thus: Acetylcholinesterase (AChE) small molecule antagonists: enzyme-based qHTS assay with human liver microsomes (AID 1347399). Also: nearly all actives have a fitted effect of over 60% in size. To be noted: Potency: qHTS inhibition; outcome: qHTS inhibition. In a few lines:
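Recombinant human AChE (50 mU/mL in the enzyme mix) and human liver microsomes (0.25 mg/mL final) were preincubated with compound and NADPH (0.25 mg/mL final) for 30 min at 37 C. Acetylthiocholine/DTNB was then added; thiocholine was read colorimetrically after 10 min at room temperature.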

Assay [4] has the same target. The experiment in a line: Acetylcholinesterase (AChE) small molecule antagonists: fluorescence cell-based qHTS assay (AID 1347398). Also: nearly all actives have a fitted effect of over 50% in size. To be noted: Potency: AChE activity; outcome: AChE activity. In a few lines: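 Endogenous acetylcholinesterase of SH-SY5Y neuroblastoma cells is measured in situ. After overnight attachment and 30 min compound exposure, cells receive acetylthiocholine and Thiolite Green; fluorescence is read after 40 min at room temperature.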

Assay [5] is described as follows: qHTS assay for small molecule agonists of the p53 signaling pathway (AID 651631). Also: nearly all actives have a fitted effect of over 15% in size. In a few lines:
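HCT-116 cells carrying a stable p53 response element–beta-lactamase reporter were plated, rested 5 h at 37 °C, then exposed to compound in DMSO for 16 h at 37 °C; reporter activity was read as FRET substrate fluorescence after 2 h at room temperature.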

In assay [6] the target is Glucocorticoid receptor (Homo sapiens) (UniProt P04150). The experiment in a line: qHTS assay to identify small molecule antagonists of the glucocorticoid receptor (GR) signaling pathway (AID 720692; active = well fitted inhibition curve with a large enough effect in the signal ratio in the repeat runs, not every such curve was filed as active; the % refers to the signal ratio). In short, it runs like this: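 Inhibition of glucocorticoid signalling is measured in HeLa cells with a GRE-controlled beta-lactamase reporter; cells are co-treated with compound and 5 nM dexamethasone (final) for 18 h before FRET substrate readout.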

A number with no mark means an inactive call. Records with an inconclusive call do not appear. Activity calls are given as the source filed them. Unless noted, calls follow the shape of the full dose curve.

Acetylcholinesterase (Homo sapiens), sequence (P22303 whole entry, looked up): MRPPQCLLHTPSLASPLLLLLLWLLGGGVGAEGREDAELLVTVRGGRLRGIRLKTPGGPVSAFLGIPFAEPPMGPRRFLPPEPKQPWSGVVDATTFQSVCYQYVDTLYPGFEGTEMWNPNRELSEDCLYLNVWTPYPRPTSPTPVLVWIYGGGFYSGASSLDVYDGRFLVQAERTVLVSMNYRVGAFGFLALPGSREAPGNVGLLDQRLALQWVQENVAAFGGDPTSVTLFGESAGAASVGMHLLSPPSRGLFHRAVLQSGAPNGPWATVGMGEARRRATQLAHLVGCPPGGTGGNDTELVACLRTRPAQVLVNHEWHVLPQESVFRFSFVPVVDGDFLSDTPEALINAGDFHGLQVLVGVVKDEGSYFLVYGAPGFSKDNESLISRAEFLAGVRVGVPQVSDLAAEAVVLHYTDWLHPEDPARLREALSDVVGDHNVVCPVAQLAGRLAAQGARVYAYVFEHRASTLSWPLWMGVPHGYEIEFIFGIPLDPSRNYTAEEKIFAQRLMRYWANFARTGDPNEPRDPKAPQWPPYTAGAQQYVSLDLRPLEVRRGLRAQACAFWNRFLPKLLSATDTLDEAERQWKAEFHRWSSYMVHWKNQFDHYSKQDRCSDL
Glucocorticoid receptor (Homo sapiens), sequence (P04150 whole entry, looked up): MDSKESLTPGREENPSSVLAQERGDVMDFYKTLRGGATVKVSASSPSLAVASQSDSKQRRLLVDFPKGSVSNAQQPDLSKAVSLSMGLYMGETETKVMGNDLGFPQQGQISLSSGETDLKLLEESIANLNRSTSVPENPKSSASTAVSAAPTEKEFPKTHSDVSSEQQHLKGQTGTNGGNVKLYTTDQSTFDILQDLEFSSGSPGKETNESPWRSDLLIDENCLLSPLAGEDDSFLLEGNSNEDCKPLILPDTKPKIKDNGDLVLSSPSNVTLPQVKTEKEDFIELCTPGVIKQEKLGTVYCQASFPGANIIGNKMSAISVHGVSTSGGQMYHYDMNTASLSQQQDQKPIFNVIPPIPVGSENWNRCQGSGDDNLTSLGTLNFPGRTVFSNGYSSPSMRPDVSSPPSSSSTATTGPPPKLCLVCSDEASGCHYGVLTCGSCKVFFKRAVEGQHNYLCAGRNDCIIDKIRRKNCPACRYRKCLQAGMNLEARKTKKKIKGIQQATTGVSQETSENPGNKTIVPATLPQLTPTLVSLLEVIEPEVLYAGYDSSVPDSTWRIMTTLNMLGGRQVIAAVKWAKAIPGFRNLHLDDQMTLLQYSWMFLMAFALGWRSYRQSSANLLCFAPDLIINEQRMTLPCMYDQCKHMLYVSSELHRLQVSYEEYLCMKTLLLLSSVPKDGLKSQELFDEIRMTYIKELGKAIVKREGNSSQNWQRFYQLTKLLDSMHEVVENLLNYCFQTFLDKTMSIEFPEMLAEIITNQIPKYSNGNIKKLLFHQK

As to `CC(Cc1ccccc1)(NC(=O)CN)c1ccccc1` (stereo not given), the Potency result in assay [1], in assay [2] and in assay [3] was “inactive” throughout.

Take `CCCC(C(=O)OCCN(CC)CC)(c1ccccc1)c1ccccc1`: the Potency result in assay [1], in assay [2] and in assay [3] was “inactive” throughout.

`Cc1ccc(O)c(N)c1`: the Potency entry in assay [1], in assay [2] and in assay [3] was “inactive” each time.

Take `COc1ccc(C(=O)NCc2ccc(OCCN(C)C)cc2)cc1OC`: the Potency was 6.92 µM (active) in assay [1] and 27.5 µM (active) in assay [2]. In addition, the Potency entry in assay [3] is “inactive”.

Regarding `CN1CCN(CCC(=O)N2c3ccccc3Sc3ccc(C(F)(F)F)cc32)CC1`, the Potency result in assay [1], in assay [2] and in assay [3] was “inactive” in each case.

As for `CN(C)CCCOc1nn(Cc2ccccc2)c2ccccc12`, the Potency entry in assay [1], in assay [2] and in assay [3] was “inactive” throughout.

As to `Oc1cc2c(cc1O)[C@H]1c3ccc(O)c(O)c3OC[C@@]1(O)C2`, the Potency result in assay [1], in assay [2] and in assay [3] was “inactive” throughout.

Regarding `O=C1Cc2cc(CCN3CCN(c4nsc5ccccc45)CC3)c(Cl)cc2N1`, the Potency result in assay [1], in assay [2] and in assay [3] was “inactive” each time.

Take `CC(C)COCC(CN(Cc1ccccc1)c1ccccc1)N1CCCC1` (stereo not given): the Potency result in assay [1], in assay [2] and in assay [3] was “inactive” each time.

Turning to `O=C(O)c1cccnc1C(=O)O`, the Potency entry in assay [1], in assay [2] and in assay [3] was “inactive” in each case.

As to `COC(=O)CSc1cc(N=c2sc(=O)n3n2CCCC3)c(F)cc1Cl`, the Potency result in assay [1], in assay [2] and in assay [3] was “inactive” in each case.

On to `CCCOc1ccc2c(c1)CC[C@@H]1[C@@H]2CC[C@]2(C)C(OC)CC[C@@H]12` (stereo not given in full), for which the Potency entry in assay [1], in assay [2] and in assay [3] was “inactive” in each case.

In the case of `NC(=O)n1c(O)c(C(=O)c2cccs2)c2cc(Cl)ccc21`, the Potency entry in assay [1], in assay [2] and in assay [3] was “inactive” throughout.

As to `CCCCC`, the Potency entry in assay [1], in assay [2] and in assay [3] was “inactive” in each case.

Consider `OCCN1CCN(CCCN2c3ccccc3Sc3ccc(Cl)cc32)CC1`, for which the Potency entry in assay [1], in assay [2] and in assay [3] was “inactive” in each case.

Consider `CCC(C)SSC(C)CC` (stereo not given), for which the Potency result in assay [1], in assay [2] and in assay [3] was “inactive” each time.

For the compound `C[C@@H](CN(C)C)CN1c2ccccc2Sc2ccccc21`, the Potency entry in assay [1], in assay [2] and in assay [3] was “inactive” throughout.

For the compound `C/C(=N/NC(=O)c1ccncc1)C(=O)O`, the Potency result in assay [1], in assay [2] and in assay [3] was “inactive” throughout.

For `CN(Cc1cc(Br)cc(Br)c1N)C1CCCCC1`, the Potency result in assay [1], in assay [2] and in assay [3] was “inactive” throughout.

For `O=S(=O)(O)c1ccc(N=Nc2c(O)ccc3ccccc23)cc1`, the Potency result in assay [1], in assay [2] and in assay [3] was “inactive” each time.

Take `CCCCCc1ccc(Cl)cc1`: the Potency result in assay [1], in assay [2] and in assay [3] was “inactive” throughout.

Regarding `CCc1cccc(C)c1N(C(=O)C(=O)O)C(C)COC` (stereo not given), the Potency result in assay [1], in assay [2] and in assay [3] was “inactive” each time.

`CC(=O)[C@]1(O)Cc2c(O)c3c(c(O)c2[C@@H](O[C@H]2C[C@H](N)[C@H](O)[C@H](C)O2)C1)C(=O)c1ccccc1C3=O`: the Potency in assay [1] was 17.4 µM (active). For the same compound, the Potency result in assay [2] and in assay [3] was “inactive” each time.

As for `CCO[C@H](Cc1ccc(OCCc2ccc(OS(C)(=O)=O)cc2)cc1)C(=O)O`, the Potency result in assay [1], in assay [2] and in assay [3] was “inactive” each time.

Regarding `Cc1oc2c(NC(=O)c3c(Cl)cccc3Cl)cccc2c1C(C)(C)O`, the Potency entry in assay [1] and in assay [4] was “inactive” throughout.

As to `Cc1c(I)c(=O)n(-c2ccccc2)n1C`, the Potency result in assay [1], in assay [2] and in assay [3] was “inactive” in each case.

`CCCCOc1ccc(N)cc1`: the Potency result in assay [1], in assay [2] and in assay [3] was “inactive” each time.

With `CC1CCc2nccnc21` (stereo not given), the Potency entry in assay [1], in assay [2] and in assay [3] was “inactive” throughout.

Take `Cc1ccc(O)c(O)c1`: the Potency entry in assay [1], in assay [2] and in assay [3] was “inactive” in each case.

In the case of `COc1ccc(N=Nc2cc(C)c(N=Nc3ccc(S(=O)(=O)O)cc3)cc2OC)cc1`, the Potency entry in assay [1], in assay [4] and in assay [3] was “inactive” in each case.

Take `Cc1ccccc1C`: the Potency result in assay [5], in assay [6], in assay [1], in assay [2] and in assay [3] was “inactive” in each case.

With `NCc1cccc(C2CCN(C(=O)c3ccc(C#Cc4ccccc4F)o3)CC2)c1`, the Potency result in assay [1] and in assay [3] was “inactive” throughout. Besides, in assay [2], the Potency was 79.6 µM (active).

As for `CC(=O)O[C@@H]1CC2CCC1(C)C2(C)C` (stereo not given in full), the Potency entry in assay [1], in assay [4] and in assay [3] was “inactive” in each case.

`COC(=O)c1ccccc1C(=O)c1ccc(OCCN2CCCCC2)cc1`: the Potency result in assay [1], in assay [2] and in assay [3] was “inactive” throughout.

On to `CC1CC(=O)NN=C1c1ccc(NCC(C)(C)NCC(O)COc2cc(Cl)ccc2C#N)cc1` (stereo not given), for which the Potency in assay [1] was 24.5 µM (active). The Potency result in assay [2] and in assay [3] was “inactive” each time.

On to `CC[N+](C)(CC)CCOC(=O)C1c2ccccc2Oc2ccccc21`, for which the Potency result in assay [1], in assay [2] and in assay [3] was “inactive” each time.

`CC(C)(C)C1CCC(CC2=C(O)c3ccccc3C(=O)C2=O)CC1` (stereo not given): the Potency entry in assay [1], in assay [2] and in assay [3] was “inactive” each time.

In the case of `CC[C@H]1OC(=O)[C@H](C)[C@@H](O[C@H]2C[C@@](C)(OC)[C@@H](O)[C@H](C)O2)[C@H](C)[C@@H](O[C@@H]2O[C@H](C)C[C@H](N(C)C)[C@H]2O)[C@](C)(OC)C[C@@H](C)C(=O)[C@H](C)[C@@H](O)[C@]1(C)O`, the Potency entry in assay [1], in assay [2] and in assay [3] was “inactive” in each case.

Regarding `O=C(Nc1ccc(S(=O)(=O)N2CCOCC2)cc1)c1cc(Cl)ccc1NS(=O)(=O)c1ccc(Cl)s1`, the Potency result in assay [1], in assay [4] and in assay [3] was “inactive” in each case.

For `[K+]`, the Potency entry in assay [1], in assay [2] and in assay [3] was “inactive” throughout.

In the case of `CN(C)CC[C@@H](c1ccc(Br)cc1)c1ccccn1`, the Potency result in assay [1], in assay [2] and in assay [3] was “inactive” in each case.

For `CC(=O)c1ccc2c(c1)[C@H](NC(=O)c1ccc(F)cc1)[C@@H](O)C(C)(C)O2`, the Potency result in assay [1], in assay [2] and in assay [3] was “inactive” each time.

With `O=C(Cl)c1cc(C(=O)Cl)cc(C(=O)Cl)c1`, the Potency result in assay [1], in assay [2] and in assay [3] was “inactive” in each case.
